Measurements published in PubChem BioAssay (NCATS).
Records with an inconclusive call do not appear. The source made the active and inactive calls. The call rests on the fitted dose curve.

target: Retinoic acid receptor RXR-alpha (Homo sapiens) (UniProt P19793); test: qHTS assay for small molecule agonists of retinoid X receptor alpha signaling (AID 588544); conditions: HEK293T RXRa-UAS-bla, beta-lactamase reporter, 18 h; series mostly up to 76.7 µM
Description: NIH Chemical Genomics Center [NCGC] U.S. Environmental Protection Agency [EPA] National Institutes of Environmental Health Sciences [NIEHS] National Toxicology Program [NTP] NCGC Assay Overview The Retinoid X receptor (RXR), a nuclear hormone receptor is expressed in liver, spleen, placenta, epidermis, central nervous system. These receptors are able to form homo and heterodimers with other nuclear receptors and due to this heterodimerizing ability, RXR functions as master regulators producing diverse physiological effects. Three subtypes of RXR exist; alpha, beta and gamma. Retinoid X receptor alpha (RXR-alpha) has potential roles in metabolic signaling pathways, skin alopecia, dermal cysts, cardiac development, insulin sensitization etc. Therefore screening environmental chemicals on RXR-alpha signaling can be used for the studies focused on such therapeutic applications.
NCGC Assay Protocol Summary Using a beta-lactamase reporter-gene under control of Retinoid X receptor--alpha (RXR-alpha) response element, a cell-based assay [GeneBLAzer (RXR-alpha -UAS-bla assay developed by Invitrogen] was used to measure RXR-alpha ligands signaling. GeneBLAzer RXR-alpha -UAS-bla HEK293T cells were used with assay medium containing 2% charcoal-stripped FBS. The assay was performed in clear bottom black Greiner 1536-well plates. 9-cis-retinoic acid was used in the screen as the positive control. Library compounds were measured for their ability to stimulate the reporter gene activity. Compounds were screened in a titration series in 1536-well format. The fluorescence intensity (405 nm excitation, 460/530 nm emission) was measured using an EnVision plate reader. Data was normalized relative to 9-cis-retinoic acid control (500 nM, 100%), and DMSO only wells (basal, 0%). Concentration-response titration points for each compound were fitted to the Hill equation yielding concentrations of half-maximal stimulation (EC50) and maximal response (efficacy) values. qHTS protocol for RXR-alpha beta-lactamase assay in agonist mode [Step] [Parameter] [Value] [Description] 1. Reagent; 6 uL; 2500 cells/well 2. Incubation; 37 C for 4 hrs 3. Compounds; 23 nL; 0.59 nM to 92 uM 4. Controls (9-cis-retinoic acid); 23 nL, - One column with dose response, start 38 uM, 1:3 dilutions in duplicates - Final concentrations of 500 nM and 50 nM in two columns 5. Incubation; 37 C for 18 hrs 6. Detection reagent; 1 uL of CCF4-dye 7. Incubation; RT for 2 hrs 8. Detection; Fluorescence; Envision plate reader

Retinoic acid receptor RXR-alpha (Homo sapiens), sequence (P19793 whole entry, looked up): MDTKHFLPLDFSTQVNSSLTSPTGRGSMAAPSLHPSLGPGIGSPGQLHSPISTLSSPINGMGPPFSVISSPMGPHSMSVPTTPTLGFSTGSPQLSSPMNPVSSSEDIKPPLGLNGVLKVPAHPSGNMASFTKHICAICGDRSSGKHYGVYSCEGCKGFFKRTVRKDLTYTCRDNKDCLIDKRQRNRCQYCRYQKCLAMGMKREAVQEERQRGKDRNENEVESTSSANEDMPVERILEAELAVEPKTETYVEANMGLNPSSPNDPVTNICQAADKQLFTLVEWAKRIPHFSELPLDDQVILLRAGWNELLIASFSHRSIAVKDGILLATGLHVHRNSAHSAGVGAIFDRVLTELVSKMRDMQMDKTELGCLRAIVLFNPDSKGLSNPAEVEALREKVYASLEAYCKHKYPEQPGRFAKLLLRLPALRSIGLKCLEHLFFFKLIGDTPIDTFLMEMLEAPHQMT

Row | Structure (SMILES) | outcome
1 | CN1[C@H]2CC(OC(=O)[C@H](CO)c3ccccc3)C[C@H]1[C@H]1O[C@H]12 (some centres not stated) | inactive
2 | O=C=Nc1ccc(Cc2ccc(N=C=O)cc2)cc1 | inactive
3 | ClC1=C(Cl)C(Cl)(Cl)C(Cl)=C1Cl | inactive
4 | Cc1ccc(S(=O)(=O)Oc2ccc(N=Nc3ccc(-c4ccc(N=Nc5c(O)ccc6cc(S(=O)(=O)O)cc(S(=O)(=O)O)c56)c(C)c4)cc3C)cc2)cc1 | inactive
5 | CCCCCC/C(C=O)=C\c1ccccc1 | inactive
6 | C=C(C)c1ccccc1 | inactive
7 | Cc1cc(Nc2ccc(O)cc2)ccc1N | inactive
8 | CC1CCC(C(C)C)C(O)C1 (configuration not stated) | inactive
9 | O=C(/C=C/c1ccc(O)c(O)c1)OC1C[C@](O)(C(=O)O)C[C@@H](O)[C@H]1O (some centres not stated) | inactive
10 | O=Cc1ccc(Cl)c(Cl)c1 | inactive
11 | Cc1cccc(O)c1C | inactive
12 | c1ccc2c(c1)ccc1cc3c(ccc4ccccc43)cc12 | inactive
